Results published in PubChem BioAssay (NCATS).
Inconclusive results are not listed. Active and inactive are the calls of the source. Unless noted, calls come from the whole dose curve.

How the values were obtained:
[1] = qHTS for Inhibitors of the Functional Ribonucleoprotein Complex (vRNP) of Lassa (LASV) Arenavirus: LASV Primary Screen - GLuc reporter signal (AID 1347082; calls by dose curve; tested in HEK293 reporter line; note: nearly all actives have a fitted effect of over 60% in size)
[2] = qHTS for Inhibitors of the Functional Ribonucleoprotein Complex (vRNP) of Lassa (LASV) Arenavirus: Viability assay - alamar blue signal for LASV Primary Screen (AID 1347083; calls by dose curve; tested in HEK293 reporter line; note: nearly all actives have a fitted effect of over 80% in size)
[3] = qHTS for Inhibitors of the Functional Ribonucleoprotein Complex (vRNP) of Lymphocytic Choriomeningitis Arenaviruses (LCMV): Viability assay - alamar blue signal for LCMV Primary Screen (AID 1347085; calls by dose curve; tested in HEK293 reporter line; note: nearly all actives have a fitted effect of over 80% in size)
[4] = target: Nucleoprotein (Lymphocytic choriomeningitis virus (strain Armstrong)) (UniProt P09992); assay: qHTS for Inhibitors of the Functional Ribonucleoprotein Complex (vRNP) of Lymphocytic Choriomeningitis Arenaviruses (LCMV): LCMV Primary Screen - GLuc reporter signal (AID 1347086); note: nearly all actives have a fitted effect of over 70% in size
Sequence of Nucleoprotein (Lymphocytic choriomeningitis virus (strain Armstrong)) (P09992 whole entry, looked up): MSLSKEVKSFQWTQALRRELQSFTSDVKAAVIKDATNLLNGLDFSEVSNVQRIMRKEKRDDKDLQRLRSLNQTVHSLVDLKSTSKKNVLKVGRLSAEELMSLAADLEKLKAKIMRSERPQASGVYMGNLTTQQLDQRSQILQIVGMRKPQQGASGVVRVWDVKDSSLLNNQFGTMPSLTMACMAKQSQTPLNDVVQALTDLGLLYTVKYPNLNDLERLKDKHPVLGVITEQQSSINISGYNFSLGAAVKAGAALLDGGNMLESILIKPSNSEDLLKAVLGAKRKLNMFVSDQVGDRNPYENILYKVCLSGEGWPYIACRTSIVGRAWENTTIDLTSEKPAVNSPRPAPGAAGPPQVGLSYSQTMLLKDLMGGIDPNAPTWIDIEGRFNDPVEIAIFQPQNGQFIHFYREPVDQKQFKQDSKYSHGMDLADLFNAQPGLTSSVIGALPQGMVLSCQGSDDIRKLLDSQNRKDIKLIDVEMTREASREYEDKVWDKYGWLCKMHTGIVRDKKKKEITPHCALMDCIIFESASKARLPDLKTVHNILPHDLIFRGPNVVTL
% is set by controls: 0 for no effect and ±100 for the full control effect.
Note: series mostly up to about 57 µM.

CC(C)[N+](C)(C)CC(O)COc1cccc2ccccc12 (stereo not given)
inactive: Potency [1] | Potency [2] | Potency [3] | Potency [4]

CC(=O)OCC(=O)[C@@]1(O)CC[C@H]2[C@@H]3CCC4=CC(=O)CC[C@]4(C)[C@H]3C(=O)C[C@@]21C
inactive: Potency [1] | Potency [2] | Potency [3] | Potency [4]

COc1cc(C=O)ccc1O
inactive: Potency [1] | Potency [2] | Potency [3] | Potency [4]

CC(=O)OC(C)C[N+](C)(C)C (stereo not given)
inactive: Potency [1] | Potency [2] | Potency [3] | Potency [4]

NC(CS)C(=O)O (stereo not given)
inactive: Potency [1] | Potency [2] | Potency [3] | Potency [4]

Nc1cc(=O)[nH]c(N)n1
inactive: Potency [1] | Potency [2] | Potency [3] | Potency [4]

CC(=O)NC(=O)c1ccccc1O
inactive: Potency [1] | Potency [2] | Potency [3] | Potency [4]

Cc1ccccc1N1CCN(CCc2nnc3n2CCCC3)CC1
inactive: Potency [1] | Potency [2] | Potency [3] | Potency [4]

CC[C@H](C)C(=O)O[C@H]1C[C@H](O)C=C2C=C[C@H](C)[C@H](CC[C@@H](O)C[C@@H](O)CC(=O)O)[C@H]21
inactive: Potency [1] | Potency [2] | Potency [3] | Potency [4]

CC(=O)SCC(CC(=O)c1ccc(C)cc1)C(=O)O (stereo not given)
inactive: Potency [1] | Potency [2] | Potency [3] | Potency [4]

OC1(c2ccc(Cl)cc2)CCNCC1
inactive: Potency [1] | Potency [2] | Potency [3] | Potency [4]

CC(=O)OCC[N+](C)(C)C
inactive: Potency [1] | Potency [2] | Potency [3] | Potency [4]

CCC[C@@H]1C[C@@H](C(=O)N[C@@H]([C@H]2O[C@H](SC)[C@H](O)[C@@H](O)[C@H]2O)[C@@H](C)O)N(C)C1
inactive: Potency [1] | Potency [2] | Potency [3] | Potency [4]

Nc1c[n+](N2CCOCC2)no1
inactive: Potency [1] | Potency [2] | Potency [3] | Potency [4]

CC(O)CCCCn1c(=O)c2c(ncn2C)n(C)c1=O (stereo not given)
inactive: Potency [1] | Potency [2] | Potency [3] | Potency [4]

O=C(OCCN1CCOCC1)c1cccnc1Nc1cccc(C(F)(F)F)c1
inactive: Potency [1] | Potency [2] | Potency [3] | Potency [4]

NC(=O)NC1N=C([O][Al])NC1=O (stereo not given)
inactive: Potency [1] | Potency [2] | Potency [3] | Potency [4]

CO[C@@]1(NC(=O)CSC[C@@H](N)C(=O)O)C(=O)N2C(C(=O)O)=C(CSc3nnnn3C)CS[C@@H]21
inactive: Potency [1] | Potency [2] | Potency [3] | Potency [4]

NCCNCCNCCN
inactive: Potency [1] | Potency [2] | Potency [3] | Potency [4]

CCCCC(CC)COC(=O)c1ccccc1O (stereo not given)
inactive: Potency [1] | Potency [2] | Potency [3] | Potency [4]

COc1ccc2nc(SCc3ncc(C)c(OC)c3C)[nH]c2c1
inactive: Potency [1] | Potency [2] | Potency [3] | Potency [4]

Oc1c(Br)cc(Br)c2cccnc12
inactive: Potency [1] | Potency [2] | Potency [3] | Potency [4]

O=C(O)c1ccccc1OP(=O)(O)O
inactive: Potency [1] | Potency [2] | Potency [3] | Potency [4]

Cc1cc(=O)[nH]c(=S)[nH]1
inactive: Potency [1] | Potency [2] | Potency [3] | Potency [4]

O=C(O)COc1nn(Cc2ccccc2)c2ccccc12
inactive: Potency [1] | Potency [2] | Potency [3] | Potency [4]

O=C(O)Cc1csc(-c2ccc(Cl)cc2)n1
inactive: Potency [1] | Potency [2] | Potency [3] | Potency [4]

O=C(N[C@H](CO)[C@H](O)c1ccc([N+](=O)[O-])cc1)C(Cl)Cl
inactive: Potency [1] | Potency [2] | Potency [3] | Potency [4]

C[C@@H]1C[C@H]2[C@@H]3C[C@H](F)C4=CC(=O)C=C[C@]4(C)[C@@]3(F)[C@@H](O)C[C@]2(C)[C@@]1(O)C(=O)CO
inactive: Potency [1] | Potency [2] | Potency [3] | Potency [4]

CC(=O)Nc1ccc(OCC(O)CNC(C)C)cc1 (stereo not given)
inactive: Potency [1] | Potency [2] | Potency [3] | Potency [4]

CCN(CC)CCNC(=O)c1cc(S(C)(=O)=O)ccc1OC
inactive: Potency [1] | Potency [2] | Potency [3] | Potency [4]

CC(=O)Nc1c(I)c(NC(C)=O)c(I)c(C(=O)O)c1I
inactive: Potency [1] | Potency [2] | Potency [3] | Potency [4]

CCCCCCCCCCCCCCCCCCN(C)C
inactive: Potency [1] | Potency [2] | Potency [3] | Potency [4]

Cc1cc(-n2nc3ccc(Cl)cc3n2)c(O)c(C(C)(C)C)c1
inactive: Potency [1] | Potency [2] | Potency [3] | Potency [4]

CC(C)(C)NCC(O)COc1ccc(NC(=O)NC2CCCCC2)cc1 (stereo not given)
inactive: Potency [1] | Potency [2] | Potency [3] | Potency [4]

Cc1nnc(SCC2=C(C(=O)O)N3C(=O)[C@@H](NC(=O)Cn4cnnn4)[C@H]3SC2)s1
inactive: Potency [1] | Potency [2] | Potency [3] | Potency [4]

NCC[C@H](O)C(=O)N[C@@H]1C[C@H](N)[C@@H](O[C@H]2O[C@H](CN)[C@@H](O)[C@H](O)[C@@H]2O)[C@H](O)[C@@H]1O[C@H]1O[C@H](CO)[C@@H](O)[C@H](N)[C@@H]1O
inactive: activity change, negative = inhibition [1] -6.8% [at 0.757 µM] | activity change, negative = reduced viability [2] -4.3% [at 0.757 µM] | activity change, negative = lower viability [3] -4.65% [at 0.757 µM] | activity change, negative = inhibition [4] 19.2% [at 0.757 µM]

COc1ccc2[nH]cc(CCNC(C)=O)c2c1
inactive: Potency [1] | Potency [2] | Potency [3] | Potency [4]

O=c1cc[nH]c(=O)[nH]1
inactive: Potency [1] | Potency [2] | Potency [3] | Potency [4]

CCCCCC(C)N (stereo not given)
inactive: Potency [1] | Potency [2] | Potency [3] | Potency [4]

CC(=O)CC(c1ccc([N+](=O)[O-])cc1)c1c(O)c2ccccc2oc1=O (stereo not given)
inactive: Potency [1] | Potency [2] | Potency [3] | Potency [4]

C=CCc1ccc(O)c(OC)c1
inactive: Potency [1] | Potency [2] | Potency [3] | Potency [4]

Nc1ccc([N+](=O)[O-])c(C(F)(F)F)c1
inactive: Potency [1] | Potency [2] | Potency [3] | Potency [4]

CCCCCCCCCCCCCCCCCC(=O)OCC(O)CO (stereo not given)
inactive: Potency [1] | Potency [2] | Potency [3] | Potency [4]

C[N+]1(C)CCCC(OC(=O)C(O)(c2ccccc2)c2ccccc2)C1 (stereo not given)
inactive: Potency [1] | Potency [2] | Potency [3] | Potency [4]

COC(=O)N/N=C/c1c[n+]([O-])c2ccccc2[n+]1[O-]
inactive: Potency [1] | Potency [2] | Potency [3] | Potency [4]

COc1cc(-c2ccc(=O)[nH]n2)ccc1OC(F)F
inactive: Potency [1] | Potency [2] | Potency [3] | Potency [4]

NC(=O)NS(=O)(=O)c1ccc(N)cc1
inactive: Potency [1] | Potency [2] | Potency [3] | Potency [4]

Cc1ncc(CO)c(CN)c1O
inactive: Potency [1] | Potency [2] | Potency [3] | Potency [4]

COC(=O)C1=C(C)NC(C)=C(C(=O)OCC(C)=O)C1c1ccccc1[N+](=O)[O-] (stereo not given)
inactive: Potency [1] | Potency [2] | Potency [3] | Potency [4]

Cc1[nH]cnc1-c1ccc(Cl)cc1
inactive: Potency [1] | Potency [2] | Potency [3] | Potency [4]

CC[C@]12CCCN3CCc4c(n(c5ccccc45)[C@@](O)(C(=O)OC)C1)[C@@H]32
inactive: Potency [1] | Potency [2] | Potency [3] | Potency [4]

CCC(=O)c1c(O)cc(O)cc1O
inactive: Potency [1] | Potency [2] | Potency [3] | Potency [4]

CCN(CC)C(C)CN1c2ccccc2Sc2ccccc21 (stereo not given)
inactive: Potency [1] | Potency [2] | Potency [3] | Potency [4]

OCc1ccc(Cl)cc1Cl
inactive: Potency [1] | Potency [2] | Potency [3] | Potency [4]

O=C(/C=C/c1ccccc1)OCc1ccccc1
inactive: Potency [1] | Potency [2] | Potency [3] | Potency [4]

CSCC[C@H](NC(=O)[C@H](Cc1c[nH]c2ccccc12)NC(=O)CCNC(=O)OC(C)(C)C)C(=O)N[C@@H](CC(=O)O)C(=O)N[C@@H](Cc1ccccc1)C(N)=O
inactive: Potency [1] | Potency [2] | Potency [3] | Potency [4]

OC[C@H]1O[C@H](O[C@]2(CCl)O[C@H](CCl)[C@@H](O)[C@@H]2O)[C@H](O)[C@@H](O)[C@H]1Cl
inactive: Potency [1] | Potency [2] | Potency [3] | Potency [4]

CC1CCc2c(N3CCC(O)CC3)c(F)cc3c(=O)c(C(=O)O)cn1c23 (stereo not given)
inactive: Potency [1] | Potency [2] | Potency [3] | Potency [4]

COc1cnc(NS(=O)(=O)c2ccc(N)cc2)nc1
inactive: Potency [1] | Potency [2] | Potency [3] | Potency [4]

NS(=O)(=O)c1cc2c(cc1Cl)NC(CC1CCCC1)NS2(=O)=O (stereo not given)
inactive: Potency [1] | Potency [2] | Potency [3] | Potency [4]
